Test systems include DU-145 prostate; K-562 leukemia; MALME-3M melanoma; MDA-MB-231 breast; RXF 393 renal; SF-268 CNS; SF-295 CNS; SF-539 CNS; UACC-257 melanoma; M14 melanoma; HCT-15 colon; HT29 colon; SNB-75 CNS; SNB-19 CNS; U251 CNS; PC-3 prostate; SK-MEL-5 melanoma; UACC-62 melanoma; LOX IMVI melanoma; SK-MEL-28 melanoma.
What all share (experiment): NCI-60 one-dose screen, 48 h (100 = growth as untreated, 0 = no growth, -100 = all killed)
What all share (details): 10 µM unless noted

Our source for the growth values is PubChem BioAssay (NCI).

SMILES strings stand for the structures. This is part of a sample that, as a whole, favours compounds with a hit. Of some 83,000 tested, about 20% had one in any assay.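 Assay: single dose, 48 h. Readout: percent growth (0 = no net growth; negative = cell death). Active: <10.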 Values without a mark were called inactive. Active and inactive are the calls of the source.

Regarding `COc1ccc(C2CC(c3cccc(OCCCCOc4cccc(C5=NN(C(C)=O)C(c6ccc(OC)cc6)C5)c4)c3)=NN2C(C)=O)cc1` (configuration not stated), the growth is 81.6% with DU-145 prostate; 37% in the assay on K-562 leukemia; 105% in the assay with MALME-3M melanoma; 77.3% in the assay with MDA-MB-231 breast; 95.2% in the assay with RXF 393 renal; 74.8% in the assay on SF-268 CNS. Also, the growth in the assay with SF-295 CNS was 44.3%; with SF-539 CNS, 81.5%; with UACC-257 melanoma it was 46.8%; in the assay with M14 melanoma it was 85.3%; in the assay with HCT-15 colon it was 75%; with HT29 colon, 89.3%. The growth is 75.4% in the assay on SNB-75 CNS; 64.5% with SNB-19 CNS; 81.9% in the assay on U251 CNS; 48.4% in the assay with PC-3 prostate; 11.8% with SK-MEL-5 melanoma; 57.1% in the assay on UACC-62 melanoma. The growth with LOX IMVI melanoma was 62.2%; in the assay on SK-MEL-28 melanoma, 97.2%.
With `CCN(CC)CCOc1ccc(C(=C(C)Cc2ccc(OC)cc2)c2ccc(OCCN(CC)CC)cc2)cc1`, the growth with DU-145 prostate was 74.5%; in the assay on K-562 leukemia it was -4.16% (active); in the assay with MALME-3M melanoma it was -75.5% (active); with MDA-MB-231 breast, 55.4%; with RXF 393 renal, 41.9%; with SF-268 CNS, 70%. Also, the growth in the assay on SF-295 CNS was 52.8%; in the assay on SF-539 CNS, -45.9% (active); in the assay with UACC-257 melanoma it was 62.6%; in the assay on M14 melanoma it was -53.6% (active); in the assay on HCT-15 colon, 7.13% (active); in the assay on HT29 colon, -4.07% (active). Also, the growth was 76.5% in the assay with SNB-75 CNS; 74.4% with SNB-19 CNS; 9.54% (active) in the assay on U251 CNS; 66.2% in the assay on PC-3 prostate; 31.1% with SK-MEL-5 melanoma; -37.6% (active) in the assay on UACC-62 melanoma.
With `C=CCSC1=NC2C(N(CC)C(=O)N2CC)N1/N=C/C=C/c1ccccc1OC` (configuration not stated), the growth in the assay on DU-145 prostate was 92.2%; in the assay with K-562 leukemia, 28%; in the assay with MALME-3M melanoma, 72.2%; with MDA-MB-231 breast, 82.5%; with RXF 393 renal, 79.3%; with SF-268 CNS it was 89.2%. For the same compound, the growth in the assay with SF-295 CNS is 58.5%; in the assay on SF-539 CNS, 78.1%; in the assay with UACC-257 melanoma, 83%; in the assay with M14 melanoma it was 72.6%; in the assay with HCT-15 colon, 50.8%; with HT29 colon it was 70.3%. The growth with SNB-75 CNS was 70.7%; in the assay on SNB-19 CNS, 79.9%; with U251 CNS, 74.2%; in the assay with PC-3 prostate it was 62.4%; with SK-MEL-5 melanoma, 65.5%; in the assay with UACC-62 melanoma, 54.6%. For the same compound, the growth in the assay with LOX IMVI melanoma is 68.9%.
On to `CN(C)CCNc1ccc2ncc(C#Cc3cncc(C(=O)Nc4ccc(CN5CCN(C)CC5)c(C(F)(F)F)c4)c3)n2n1`, for which the growth in the assay on DU-145 prostate is 18.9%; in the assay on K-562 leukemia it was 2.29% (active); in the assay with MALME-3M melanoma it was 17.4%; with MDA-MB-231 breast it was -18.2% (active); in the assay with RXF 393 renal, -75.1% (active); with SF-268 CNS, -50.9% (active). Further, the growth in the assay on SF-295 CNS is 45.2%; with SF-539 CNS, -71.8% (active); with UACC-257 melanoma it was 74.9%; in the assay on M14 melanoma, 54.1%; in the assay with HCT-15 colon, 34.7%; with HT29 colon it was -13% (active). Also, the growth was -93.4% (active) in the assay on SNB-75 CNS; 1.59% (active) in the assay with SNB-19 CNS; 23.8% with U251 CNS; 2.27% (active) with PC-3 prostate; 74.6% in the assay on SK-MEL-5 melanoma; 60.2% in the assay on UACC-62 melanoma. Also, the growth with LOX IMVI melanoma was -88.6% (active).
As for `O=C(NCCNc1cc(-c2cn(-c3ccccc3)nc2-c2cccc(O)c2)ccn1)Nc1cc(C(F)(F)F)cc(C(F)(F)F)c1`, the growth with DU-145 prostate is 106%; with K-562 leukemia, 86.9%; in the assay with MALME-3M melanoma, 90.6%; in the assay on MDA-MB-231 breast it was 92.9%; in the assay with RXF 393 renal it was 86.7%; in the assay on SF-268 CNS it was 88.8%. Moreover, the growth in the assay on SF-295 CNS was 89.8%; with SF-539 CNS, 89.3%; with UACC-257 melanoma, 101%; in the assay with M14 melanoma, 89%; in the assay on HCT-15 colon, 100%; in the assay with HT29 colon, 95.7%. The growth was 75.4% in the assay with SNB-75 CNS; 97% in the assay on SNB-19 CNS; 86.8% with U251 CNS; 80.7% in the assay with PC-3 prostate; 96.8% in the assay on SK-MEL-5 melanoma; 94.1% with UACC-62 melanoma. Also, the growth with LOX IMVI melanoma was 88%.
For the compound `CCOC(=O)c1cccc(NC2=C(Cl)C(=O)c3nc(C)ccc3C2=O)c1`, the growth is 108% in the assay on DU-145 prostate; 15.6% in the assay on K-562 leukemia; 96.3% with MALME-3M melanoma; 89.8% in the assay on MDA-MB-231 breast; 97.8% in the assay on RXF 393 renal; 96.2% in the assay with SF-268 CNS. Also, the growth in the assay on SF-295 CNS was 113%; in the assay with SF-539 CNS it was 104%; with UACC-257 melanoma, 82%; with M14 melanoma, 96.4%; in the assay on HCT-15 colon, 72.2%; in the assay with HT29 colon, 116%. Besides, the growth in the assay with SNB-75 CNS was 108%; in the assay with SNB-19 CNS, 90.8%; in the assay on U251 CNS, 103%; in the assay on PC-3 prostate, 82%; in the assay on SK-MEL-5 melanoma it was 98.2%; in the assay with UACC-62 melanoma, 95.8%. In the assay with LOX IMVI melanoma, the growth is 65.1%.
With `CC1=C(C)C(=O)C(Nc2ccc3c(c2)OCO3)=C(Br)C1=O`, the growth in the assay with DU-145 prostate is 109%; in the assay on K-562 leukemia it was 3.43% (active); in the assay with MALME-3M melanoma, 112%; with MDA-MB-231 breast it was 69.4%; in the assay with RXF 393 renal, 105%; in the assay with SF-268 CNS, 96.7%. The growth is 96.8% in the assay on SF-295 CNS; 106% in the assay with SF-539 CNS; 94.3% in the assay on UACC-257 melanoma; 105% in the assay on M14 melanoma; 101% with HCT-15 colon; 109% in the assay on HT29 colon. The growth in the assay with SNB-75 CNS was 74.3%; with SNB-19 CNS, 93.8%; in the assay with U251 CNS it was 103%; with PC-3 prostate, 86%; in the assay on SK-MEL-5 melanoma, 90.2%; in the assay on UACC-62 melanoma, 87.4%. In addition, in the assay on LOX IMVI melanoma, the growth was 77.2%.
Turning to `Cc1ccc(C(=O)Nc2ccc(CNCCN3CCOCC3)c(C(F)(F)F)c2)cc1C#Cc1cnc2cccnn12`, the growth in the assay on DU-145 prostate is 33.5%; in the assay on K-562 leukemia, 5.07% (active); in the assay on MALME-3M melanoma, -44.6% (active); in the assay with MDA-MB-231 breast, -18.5% (active); with RXF 393 renal it was -54.2% (active); with SF-268 CNS, 15.6%. The growth in the assay on SF-295 CNS is -24.7% (active); in the assay on SF-539 CNS it was -69.3% (active); in the assay with UACC-257 melanoma, -45.3% (active); in the assay with M14 melanoma, -7.89% (active); with HCT-15 colon it was 7.26% (active); with HT29 colon, 2.36% (active). For the same compound, the growth is -18% (active) in the assay on SNB-75 CNS; 36.6% with SNB-19 CNS; 6.06% (active) in the assay on U251 CNS; 19.3% in the assay on PC-3 prostate; -85.9% (active) with SK-MEL-5 melanoma; 15.1% in the assay with UACC-62 melanoma. Further, the growth in the assay with LOX IMVI melanoma was -85.6% (active).
